{
  "source": "the supplement of paper PMC8728848",
  "binders": {"B1": {"name": "GroEL (Clostridium difficile), Q18CT5 (protein)", "chain": "MAKEIKFSEETRRALEAGVNKLADTVKVTLGPKGRNVILDKKFGSPLITNDGVTIAKEIELEDRFENMGAQLVKEVATKTNDVAGDGTTTATVLAQAIIREGLKNVTAGANPILLRKGIQKAVTVAVEELKNQSRIVETQEAISQVASISAGDEEVGKLIAEAMEIVGKDGVITVEESQTMNTELDAVEGMQFDRGFVSAYMVTDVDKMEAVLNDPYILITDKKISNIQELLPVLEQIVQQGKKLLIIAEDVEGEALSTLVVNKLRGTFDVVAVKAPGFGDRRKEMLQDIAILTGAQVISEELGYDLKEADLSMLGRASSVKVTKESTTIVDGSGDKKAIEDRVTQIKHQVEQTTSDFDREKLMERLAKLAGGVAVVKVGAATEVELKERKLRIEDALNATRAAVEEGIVAGGGTAFVSVIPAIGTLIESLEGEVKLGAQIVKKALEEPLRQIAINAGLEGAVIVQNVVNSEAETGFDALNEKYVNMIEAGIVDPTKVSRSALQNAASIASTFLTTEAAVADLPEKEDAGMPGMGGGMPGMM"}},
  "assay_in_all_cases": "glycan array binding signal (z-score within array); higher = stronger binding",
  "settings_in_all_cases": "glycan notation: IUPAC condensed, linker removed",
  "key": {"[1]": {"molecular_target": "Fuc(a1-2)Gal(b1-3)GalNAc(a1-3)[Fuc(a1-2)]Gal(b1-4)GlcNAc", "outline": "(§1)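 Glycan array data came from 3228 arrays in the Consortium for Functional Glycomics database, and only arrays with an available protein sequence were kept. Glycan names were put into IUPAC-condensed notation, and columns mapping to the same glycan were averaged. The binding signal is a within-array Z-score, averaged across arrays of one protein sequence run at different concentrations or buffers and across linkers. A negative Z-score can be read as non-binding.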"}, "[2]": {"molecular_target": "Fuc(a1-2)Gal(b1-3)GlcNAc(b1-2)Man(a1-3)[Fuc(a1-2)Gal(b1-3)GlcNAc(b1-2)Man(a1-6)]Man(b1-4)GlcNAc(b1-4)GlcNAc", "outline": "as §1"}, "[3]": {"molecular_target": "Fuc(a1-2)Gal(b1-4)GlcNAc(b1-2)Man(a1-3)[Fuc(a1-2)Gal(b1-4)GlcNAc(b1-2)Man(a1-6)]Man(b1-4)GlcNAc(b1-4)GlcNAc", "outline": "as §1"}, "[4]": {"molecular_target": "Fuc(a1-2)Gal(b1-4)GlcNAc(b1-3)Gal(b1-4)GlcNAc(b1-3)Gal(b1-4)GlcNAc", "outline": "as §1"}, "[5]": {"molecular_target": "Fuc(a1-2)Gal6S(b1-3)GlcNAc6S", "outline": "as §1"}, "[6]": {"molecular_target": "Gal(a1-3)Gal(b1-4)[Fuc(a1-3)]GlcNAc(b1-2)Man(a1-3)[Gal(a1-3)Gal(b1-4)[Fuc(a1-3)]GlcNAc(b1-2)Man(a1-6)]Man(b1-4)GlcNAc(b1-4)GlcNAc", "outline": "as §1"}, "Gal(a1-4)Gal(b1-4)Glc": {"molecular_target": "Gal(a1-4)Gal(b1-4)Glc", "outline": "as §1"}, "[7]": {"molecular_target": "Gal(a1-4)Gal(b1-4)GlcNAc(b1-2)Man(a1-3)[Gal(a1-4)Gal(b1-4)GlcNAc(b1-2)Man(a1-6)]Man(b1-4)GlcNAc(b1-4)GlcNAc", "outline": "as §1"}, "Gal(b1-3)Gal(b1-4)GlcNAc": {"molecular_target": "Gal(b1-3)Gal(b1-4)GlcNAc", "outline": "as §1"}, "[8]": {"molecular_target": "Gal(b1-3)GalNAc(a1-3)[Fuc(a1-2)]Gal(b1-4)Glc", "outline": "as §1"}, "Gal(b1-4)Glc6S": {"molecular_target": "Gal(b1-4)Glc6S", "outline": "as §1"}, "[9]": {"molecular_target": "Gal(b1-4)GlcNAc(b1-2)Man(a1-3)[Gal(b1-4)GlcNAc(b1-2)Man(a1-6)]Man(b1-4)GlcNAc(b1-4)GlcNAc", "outline": "as §1"}, "[10]": {"molecular_target": "Gal(b1-4)GlcNAc(b1-2)[Gal(b1-4)GlcNAc(b1-4)]Man(a1-3)[Gal(b1-4)GlcNAc(b1-2)Man(a1-6)]Man(b1-4)GlcNAc(b1-4)GlcNAc", "outline": "as §1"}, "[11]": {"molecular_target": "Gal(b1-4)GlcNAc(b1-2)[Gal(b1-4)GlcNAc(b1-6)]Man(a1-6)[GlcNAc(b1-4)][Gal(b1-4)GlcNAc(b1-2)[Gal(b1-4)GlcNAc(b1-4)]Man(a1-3)]Man(b1-4)GlcNAc(b1-4)[Fuc(a1-6)]GlcNAc", "outline": "as §1"}, "[12]": {"molecular_target": "Gal(b1-4)GlcNAc(b1-3)Gal(b1-4)GlcNAc(b1-3)Gal(b1-4)GlcNAc(b1-2)Man(a1-3)[Gal(b1-4)GlcNAc(b1-3)Gal(b1-4)GlcNAc(b1-3)Gal(b1-4)GlcNAc(b1-2)Man(a1-6)]Man(b1-4)GlcNAc(b1-4)[Fuc(a1-6)]GlcNAc", "outline": "as §1"}, "[13]": {"molecular_target": "Gal(b1-4)GlcNAc(b1-3)Gal(b1-4)GlcNAc(b1-3)Gal(b1-4)GlcNAc(b1-2)[Gal(b1-4)GlcNAc(b1-3)Gal(b1-4)GlcNAc(b1-3)Gal(b1-4)GlcNAc(b1-6)]Man(a1-6)[Gal(b1-4)GlcNAc(b1-3)Gal(b1-4)GlcNAc(b1-3)Gal(b1-4)GlcNAc(b1-2)Man(a1-3)]Man(b1-4)GlcNAc(b1-4)[Fuc(a1-6)]GlcNAc", "outline": "as §1"}, "[14]": {"molecular_target": "Gal(b1-4)GlcNAc(b1-3)Gal(b1-4)GlcNAc(b1-3)Gal(b1-4)GlcNAc(b1-3)Gal(b1-4)GlcNAc(b1-3)Gal(b1-4)GlcNAc(b1-2)[Gal(b1-4)GlcNAc(b1-3)Gal(b1-4)GlcNAc(b1-3)Gal(b1-4)GlcNAc(b1-3)Gal(b1-4)GlcNAc(b1-3)Gal(b1-4)GlcNAc(b1-6)]Man(a1-6)[Gal(b1-4)GlcNAc(b1-3)Gal(b1-4)GlcNAc(b1-3)Gal(b1-4)GlcNAc(b1-3)Gal(b1-4)GlcNAc(b1-3)Gal(b1-4)GlcNAc(b1-2)Man(a1-3)]Man(b1-4)GlcNAc(b1-4)[Fuc(a1-6)]GlcNAc", "outline": "as §1"}, "[15]": {"molecular_target": "Gal(b1-4)GlcNAc(b1-3)Gal(b1-4)GlcNAc(b1-6)[Gal(b1-3)]GalNAc", "outline": "as §1"}, "[16]": {"molecular_target": "Gal(b1-4)GlcNAc(b1-3)Gal(b1-4)[Fuc(a1-3)]GlcNAc(b1-3)Gal(b1-4)[Fuc(a1-3)]GlcNAc", "outline": "as §1"}, "[17]": {"molecular_target": "Gal(b1-4)GlcNAc(b1-3)GalNAc", "outline": "as §1"}, "Gal3S(b1-3)GalNAc": {"molecular_target": "Gal3S(b1-3)GalNAc", "outline": "as §1"}, "[18]": {"molecular_target": "Gal3S(b1-3)[Fuc(a1-4)]GlcNAc", "outline": "as §1"}, "[19]": {"molecular_target": "Gal3S(b1-4)[Fuc(a1-3)]Glc6S", "outline": "as §1"}, "Gal3S4S(b1-4)GlcNAc": {"molecular_target": "Gal3S4S(b1-4)GlcNAc", "outline": "as §1"}, "Glc(b1-6)Glc": {"molecular_target": "Glc(b1-6)Glc", "outline": "as §1"}, "[20]": {"molecular_target": "GlcNAc(a1-4)Gal(b1-4)GlcNAc(b1-3)Gal(b1-4)Glc", "outline": "as §1"}, "GlcNAc(b1-3)Gal": {"molecular_target": "GlcNAc(b1-3)Gal", "outline": "as §1"}, "[21]": {"molecular_target": "GlcNAc(b1-3)[GlcNAc(b1-4)][GlcNAc(b1-6)]GlcNAc", "outline": "as §1"}, "[22]": {"molecular_target": "Man(a1-3)[Man(a1-6)]Man(a1-6)[Man(a1-3)]Man(b1-4)GlcNAc(b1-4)GlcNAc", "outline": "as §1"}, "[23]": {"molecular_target": "Neu5Ac(a2-3)Gal(b1-3)GlcNAc(b1-2)Man", "outline": "as §1"}},
  "note": "The entries come from a sample that favours the strongest signals as a whole.",
  "data": [
    {"binder": "B1", "values": [
      {"measurement": "glycan array binding signal (z-score)", "setting": "[1]", "result": -0.541},
      {"measurement": "glycan array binding signal (z-score)", "setting": "[2]", "result": 3.73},
      {"measurement": "glycan array binding signal (z-score)", "setting": "[3]", "result": 2.28},
      {"measurement": "glycan array binding signal (z-score)", "setting": "[4]", "result": 0.143},
      {"measurement": "glycan array binding signal (z-score)", "setting": "[5]", "result": -0.399},
      {"measurement": "glycan array binding signal (z-score)", "setting": "[6]", "result": -0.924},
      {"measurement": "glycan array binding signal (z-score)", "setting": "Gal(a1-4)Gal(b1-4)Glc", "result": 2.58},
      {"measurement": "glycan array binding signal (z-score)", "setting": "[7]", "result": 0.083},
      {"measurement": "glycan array binding signal (z-score)", "setting": "Gal(b1-3)Gal(b1-4)GlcNAc", "result": -0.843},
      {"measurement": "glycan array binding signal (z-score)", "setting": "[8]", "result": 3.31},
      {"measurement": "glycan array binding signal (z-score)", "setting": "Gal(b1-4)Glc6S", "result": 0.425},
      {"measurement": "glycan array binding signal (z-score)", "setting": "[9]", "result": 0.454},
      {"measurement": "glycan array binding signal (z-score)", "setting": "[10]", "result": 2.79},
      {"measurement": "glycan array binding signal (z-score)", "setting": "[11]", "result": -1},
      {"measurement": "glycan array binding signal (z-score)", "setting": "[12]", "result": 0.085},
      {"measurement": "glycan array binding signal (z-score)", "setting": "[13]", "result": 3.44},
      {"measurement": "glycan array binding signal (z-score)", "setting": "[14]", "result": 1.02},
      {"measurement": "glycan array binding signal (z-score)", "setting": "[15]", "result": 2.77},
      {"measurement": "glycan array binding signal (z-score)", "setting": "[16]", "result": -1.13},
      {"measurement": "glycan array binding signal (z-score)", "setting": "[17]", "result": -0.517},
      {"measurement": "glycan array binding signal (z-score)", "setting": "Gal3S(b1-3)GalNAc", "result": 2.59},
      {"measurement": "glycan array binding signal (z-score)", "setting": "[18]", "result": -0.243},
      {"measurement": "glycan array binding signal (z-score)", "setting": "[19]", "result": 3.51},
      {"measurement": "glycan array binding signal (z-score)", "setting": "Gal3S4S(b1-4)GlcNAc", "result": -0.674},
      {"measurement": "glycan array binding signal (z-score)", "setting": "Glc(b1-6)Glc", "result": 3.22},
      {"measurement": "glycan array binding signal (z-score)", "setting": "[20]", "result": 0.659},
      {"measurement": "glycan array binding signal (z-score)", "setting": "GlcNAc(b1-3)Gal", "result": 0.995},
      {"measurement": "glycan array binding signal (z-score)", "setting": "[21]", "result": -0.786},
      {"measurement": "glycan array binding signal (z-score)", "setting": "[22]", "result": 3.99},
      {"measurement": "glycan array binding signal (z-score)", "setting": "[23]", "result": -0.056}
    ]}
  ]
}
